This is a sample that favours compounds with a hit; in the whole collection about 9.5% have one here.
Tau fluor cs: counter-screen for tau fibril formation inhibitors | AID 1463 | 0.93% of 280,000 active | tau K18 P301L Alexa594 fluorescence, heparin fibrillization | Potency, µM (series often up to 57.7 µM), for inactives: at the highest dose activity change, negative = decrease; note: nearly all actives have a fitted effect of over 55% in size
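Human tau K18 P301L (15 uM unlabeled, 0.24 uM Alexa 594-labeled) in 100 mM sodium acetate pH 7 with 20 uM heparin, 6 hr at 37 C. ThT 30 uM added, 1 hr ambient; Alexa 594 FP and total fluorescence read at 555/632 nm.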
Tau fibril FP: inhibitors of human tau fibril formation | P10636 | K18 P301L tau heparin fibrillization, Alexa594 FP, 6 h | Potency, µM (highest dose often 57.7 µM), without a hit: at the highest dose activity, negative = inhibition, actives largely listed as inhibitors | 0.39% of 280,000 active | AID 1468; note: nearly all actives have a fitted effect of over 55% in size
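Read-out: fluorescence polarization of Alexa 594-labeled tau (0.24 uM), 555 nm excitation, 632 nm emission. Mixtures held 15 uM unlabeled K18 P301L, compound and 20 uM heparin, pH 7 acetate buffer, incubated 6 hr at 37 C.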
NPSR antagonist: neuropeptide S receptor (human) antagonism, cAMP; CHO-NPSR cells, cAMP TR-FRET, antagonist mode; Potency, µM (top dose mostly 38.3 µM), without a hit: at the top dose activity change, negative = inhibition, hits mostly inhibitors; 1% of 220,000 active; AID 1461; note: nearly all actives have a fitted effect of over 50% in size
Tau ThT inhib: tau fibrillization inhibition (ThT binding); recombinant tau K18 P301L (four-repeat tau fragment), heparin-induced fibrillization, ThT fluorescence; Potency, µM (titrated, usually from 57.4 µM), for inactives: at the top dose activity, negative = inhibition, usual class: inhibitors; 2.1% of 270,000 active; P10636; note: nearly all actives have a fitted effect of over 55% in size
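Heparin-induced fibrillization of the P301L-mutant K18 repeat-domain fragment of human tau was followed by ThT binding in quantitative high-throughput format.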
HPGD block: HPGD (human) dehydrogenase inhibition | AID 894 | P15428 | purified HPGD, NADH fluorescence kinetic, PGE2 substrate | 4.3% of 150,000 active | Potency, µM, without a hit: at the highest dose activity change, negative = inhibition, most hits filed as inhibitors; active = well fitted inhibition curve with a large enough effect, not every such curve was filed as active; inconclusive = small, poorly fitted or top-dose-only effect, or another doubt; inactive = no such curve, though single readings can be large or run the other way
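20 nM HPGD preincubated 15 min at room temperature with compound in 50 mM Tris-HCl pH 8, 0.01% Tween 20. Started with 1 mM NAD+ and 30 uM prostaglandin E2; NADH fluorescence (360/450 nm) read 5 times over 30-s intervals, last minus first.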
ALDH1A1 inh: inhibitors of human aldehyde dehydrogenase 1A1; P00352; Purified ALDH1A1, NADH fluorescence, propionaldehyde substrate; Potency, µM (titrated, usually from 75.3 µM), without a hit: at the top dose activity, negative = inhibition, hits mostly inhibitors; 7.3% of 220,000 active; active = well fitted inhibition curve with a large enough effect, not every such curve was filed as active; inconclusive = small, poorly fitted or top-dose-only effect, or another doubt; inactive = no such curve, though single readings can be large or run the other way;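 note: plate controls were no enzyme wells and a reference inhibitor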
Target sequence (P00352 whole entry, looked up): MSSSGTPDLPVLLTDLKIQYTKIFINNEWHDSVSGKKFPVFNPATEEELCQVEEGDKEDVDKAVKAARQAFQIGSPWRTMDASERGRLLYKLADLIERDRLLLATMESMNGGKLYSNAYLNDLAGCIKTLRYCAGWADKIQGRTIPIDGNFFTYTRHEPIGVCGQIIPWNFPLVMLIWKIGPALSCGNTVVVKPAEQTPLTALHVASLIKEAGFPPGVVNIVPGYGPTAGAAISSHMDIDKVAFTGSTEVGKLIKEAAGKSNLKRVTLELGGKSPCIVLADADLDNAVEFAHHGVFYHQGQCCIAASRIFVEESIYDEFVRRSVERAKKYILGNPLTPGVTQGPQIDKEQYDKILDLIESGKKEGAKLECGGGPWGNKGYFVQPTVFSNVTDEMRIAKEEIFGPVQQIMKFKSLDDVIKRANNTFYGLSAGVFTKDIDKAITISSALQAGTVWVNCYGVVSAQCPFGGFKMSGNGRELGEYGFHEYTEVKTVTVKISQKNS
* marks the source's active call; other numbers are inactive results; [ ] = remark or other dose. Unless noted, calls come from the whole dose curve; as a rule, active = well fitted curve in the direction sought with a large enough effect; inconclusive = small, poorly fitted or top-dose-only effect, or another doubt; inactive = no such curve, though single readings can be large; an effect the other way counts as inactive or inconclusive. Unless noted, % is set by controls: 0 for no effect and ±100 for the full control effect; potency is the fitted concentration of half-maximal effect.

Results for O=C(N/N=C/c1cccc([N+](=O)[O-])c1)C1CC(=O)N(c2ccc(F)cc2)C1 (stereo not given) ?
Tau fluor cs: -12%; Tau fibril FP: 3%; NPSR antagonist: 13%; Tau ThT inhib: -9%; HPGD block: -8%; ALDH1A1 inh: -10%

Results for Cc1sc2nc(SCC(=O)N(C)C)[nH]c(=O)c2c1C ?
Tau fluor cs: 1%; Tau fibril FP: -11%; NPSR antagonist: -8%[46.1 µM]; Tau ThT inhib: -9%; HPGD block: -29%; ALDH1A1 inh: -2%

How did FC(F)(F)c1ccccc1-c1cncnc1NCc1cccnc1 do in these assays?
ALDH1A1 inh: 8%

Results for CCC1=C2CC[C@H]3C(=O)N(CC)C(=O)[C@H]3[C@H]2[C@@]2(Cc3ccccc3)C(=NCC3CC3)OC(=O)N2C1=O ?
Tau fluor cs: -13%; Tau fibril FP: 1%; Tau ThT inhib: -13%; HPGD block: -7%; ALDH1A1 inh: 3%

How did O=C(NC1CCCCC1NC(=O)c1cccs1)c1cccs1 (stereo not given) do in these assays?
Tau fluor cs: 8%; Tau fibril FP: 7%; NPSR antagonist: -6%[46.1 µM]; Tau ThT inhib: 3%; HPGD block: -8%; ALDH1A1 inh: 9%

Results for COC(=O)c1c(SC)nc2ccccc2c1OCc1ccccc1C ?
Tau fluor cs: -29%; Tau fibril FP: inconclusive; Tau ThT inhib: inconclusive

How did Cn1cc(S(=O)(=O)N2CCCCCC2)cc1C(=O)Nc1ccccc1F do in these assays?
Tau fluor cs: -15%; Tau fibril FP: -6%; Tau ThT inhib: -3%

What do the screens show for `COCC(C)NC(=O)CCS(=O)(=O)c1nc(-c2ccc(OC)cc2)cc(C(F)(F)F)n1` (stereo not given)?
Tau fluor cs: 10%; Tau fibril FP: inconclusive; NPSR antagonist: -21%[46.1 µM]; Tau ThT inhib: 6%; HPGD block: -26%; ALDH1A1 inh: -9%

How did N#CC(C#N)=c1ccc2c(c1)N1C3=C(CCCC3)CC3CCCCC31N=2 (stereo not given) do in these assays?
Tau fluor cs: inconclusive; Tau fibril FP: -4%; NPSR antagonist: 13µM*; Tau ThT inhib: inconclusive; HPGD block: -7%; ALDH1A1 inh: inconclusive

Results for CCOC(=O)CN1CC23C=CC(O2)C(C(=O)NCc2ccc(C)cc2)C3C1=O (stereo not given) ?
Tau fluor cs: 3%; Tau fibril FP: -5%; NPSR antagonist: 17%[46.1 µM]; Tau ThT inhib: 5%; HPGD block: 16µM*; ALDH1A1 inh: -3%

How did O=C(Nc1nnc(S(=O)(=O)N2CCCc3ccccc32)s1)c1ccccc1Br do in these assays?
Tau fluor cs: -13%; Tau fibril FP: 6%; Tau ThT inhib: inconclusive

Results for CCn1c(-c2ccc(C)cc2)n[nH]c1=S ?
Tau fluor cs: -2%; Tau fibril FP: 1%; NPSR antagonist: -6%[46.1 µM]; Tau ThT inhib: -6%; HPGD block: -18%; ALDH1A1 inh: -4%

What do the screens show for `O=C(OC1CCCCC1)c1ccc2c(c1)C1C=CCC1C(C(=O)O)N2` (stereo not given)?
Tau fluor cs: -21%; Tau fibril FP: -2%; NPSR antagonist: -12%[46.1 µM]; Tau ThT inhib: inconclusive; HPGD block: inconclusive; ALDH1A1 inh: 16µM*

What do the screens show for `O=C(COc1ccccc1)Nc1sc2c(c1C(=O)NCc1cccnc1)CCCC2`?
Tau fluor cs: -26%; Tau fibril FP: -14%; NPSR antagonist: -15%[46.1 µM]; Tau ThT inhib: -16%; HPGD block: -12%; ALDH1A1 inh: 20µM*

Results for CCCN1C(=O)/C(=C/c2ccc(OCC(=O)OCC)cc2)NC1=S ?
Tau fluor cs: -21%; Tau fibril FP: -1%; NPSR antagonist: -31%; Tau ThT inhib: inconclusive; ALDH1A1 inh: 1µM*

How did COc1ccc(C)cc1Nc1cc(C)nc2nc(C)nn12 do in these assays?
Tau fluor cs: 3%; Tau fibril FP: -5%; NPSR antagonist: -8%[46.1 µM]; Tau ThT inhib: -7%; HPGD block: 1.4µM*; ALDH1A1 inh: 7%

Screening data deposited in PubChem BioAssay by National Center for Advancing Translational Sciences (NCATS).
